# PvdQ inh: P. aeruginosa PvdQ acylase inhibition; 0.063% of 340,000 active; purified PvdQ acylase, fluorescence plate reader; inhibition, % at 10 µM; in the data active means inhibition above about 30%, passing the limit was not always enough; inconclusive means no clear call, values can overlap the other calls;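 further: 0% = vehicle neutral wells and 100% = reference inhibitor wells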
# PglD DTNB: inhibitors of Campylobacter jejuni PglD acetyltransferase; purified PglD enzyme, DTNB colorimetric CoA detection; inhibition, % at 12.5 µM; 0.098% of 360,000 active; in the data active means inhibition above about 16%, passing the limit was not always enough; inconclusive means no clear call, values can overlap the other calls
# dFosB act-1: enhances mouse delta FosB homodimer DNA binding; activation, % at 25 µM; purified delta FosB, TAMRA-CDK5 oligo fluorescence polarization; percent of positive-control signal above neutral wells; AID 493131; P13346; 0.99% of 340,000 active;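 active means mean activation above about 17%, with every replicate also reaching it, limit read from the data, passing the limit was not always enough; inconclusive means only one of the two conditions met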
# FGF22 binding: shifts melting point of recombinant human FGF22 | activity (Tm shift, normalised), % at 9.99 µM | recombinant FGF22 thermal shift, SYPRO orange fluorescence; percent of sucrose octasulfate shift, DMSO zero | AID 651658 | 1.5% of 340,000 active;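 active means mean Tm shift, scaled 0 neutral to 100 positive control, at about 1.3% or above, every replicate too, limit read from the data; inconclusive means no clear call, values can overlap the other calls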
# Target sequence (Q9HCT0 whole entry, looked up): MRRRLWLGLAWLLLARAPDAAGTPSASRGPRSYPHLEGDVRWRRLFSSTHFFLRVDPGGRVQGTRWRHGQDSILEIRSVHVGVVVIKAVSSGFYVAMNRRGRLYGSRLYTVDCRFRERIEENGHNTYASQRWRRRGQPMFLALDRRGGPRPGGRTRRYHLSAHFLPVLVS
# SIRT5 block: blocks human SIRT5 desuccinylation of peptide. Purified SirT5, succinyl-peptide AMC, trypsin-coupled fluorescence. inhibition, % at 15 µM. AID 652115. 1.1% of 330,000 active; in the data active means inhibition above about 15%; inconclusive means no clear call, values can overlap the other calls
# Target sequence (Q9NXA8 whole entry, looked up): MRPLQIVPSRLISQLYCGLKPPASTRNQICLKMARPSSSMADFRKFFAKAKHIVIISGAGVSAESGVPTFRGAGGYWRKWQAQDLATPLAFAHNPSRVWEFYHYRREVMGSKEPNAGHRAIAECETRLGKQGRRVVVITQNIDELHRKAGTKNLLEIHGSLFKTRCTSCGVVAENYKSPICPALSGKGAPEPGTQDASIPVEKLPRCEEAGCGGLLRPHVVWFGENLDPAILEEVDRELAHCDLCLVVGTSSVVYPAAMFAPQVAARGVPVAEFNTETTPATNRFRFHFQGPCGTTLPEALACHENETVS
# CDK5 inh: blocks human CDK5/p35 kinase activity; Q00535+Q15078; 0.01% of 330,000 active; Recombinant CDK5/p35, ADP-Glo luminescence, 60 min; inhibition, % at 10 µM;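 active means highest replicate inhibition of at least 50% and at least 75% of replicates reaching 50%; inconclusive means only one of the two criteria met; inactive means both criteria failed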;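 further: plate controls were DMSO neutral control for no effect and GW8510 at 10 µM for full effect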
# dFosB act-2: delta FosB (mouse) homodimer activation | shares compounds with dFosB act-1 | purified delta FosB, TAMRA-CDK5 oligo fluorescence polarization; normalised: neutral wells 0, positive control 100 | activation, % at 24.9 µM | 2,400 tested, under 10 active | AID 588690;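 active means highest replicate activation at or above 34% and every replicate reaching that threshold; inconclusive means meets only one of the two criteria; inactive means meets neither criterion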;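 further: higher polarization means more probe DNA bound by delta FosB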
# * marks the source's active call; other numbers are inactive results; ? = inconclusive; . = not tested or not shown. Only some compounds are listed: those with a hit (about 2.8% of all), similar ones and a draw of the others.
SMILES,PvdQ inh,PglD DTNB,dFosB act-1,FGF22 binding,SIRT5 block,CDK5 inh,dFosB act-2
COCC(=O)Nc1ccc2c(c1)C(=O)N(C)[C@H]1CC[C@@H](CC(=O)NCC3CC3)O[C@H]1CO2,.,-1.7,.,-0.2,4.0,.,.
C[C@@H]1CN([C@@H](C)CO)C(=O)c2cc(-c3cccnc3)cnc2O[C@H]1CN(C)C,.,-5.2,.,0.3,-4.1,.,.
COc1ccc(COCC(O)CN2CCC(CN3C(=O)c4cccc5cccc(c45)C3=O)CC2)cc1OC (configuration not stated),-16.2,.,27.6*,.,.,-1.3,5.3
Fc1ccc(NC(=S)N/N=C/c2cccc(Br)c2)c(F)c1,-9.6,5.3,36.4*,.,-1.7,-1.0,2.0
CO[C@H]1CN(C)C(=O)c2cc(NC(=O)C3CCC3)ccc2OC[C@H](C)NC[C@@H]1C,.,-0.8,.,0.0,-4.4,.,.
Cc1ccc(NC(=O)Cn2c(=O)n(CCCC(=O)NCc3ccco3)c(=O)c3ccccc32)cc1,-7.5,3.0,32.3*,.,.,1.0,-2.7
Cc1ccc(S(=O)(=O)c2nc(-c3ccccc3)oc2N2CCCC2)cc1,-15.9,-3.7,-0.2,-0.1,-1.5,2.2,.
Cc1c(CN(C)C)c2c(n1C)C(=O)c1ccc(Br)cc1-2,4.5,-0.8,13.4,.,.,4.4,.
O=C(c1ccc(F)cc1)N1CC(=O)N2[C@H](CO)[C@@H](c3ccc(C#CC4CC4)cc3)[C@H]2C1,.,.,.,.,2.8,.,.
COc1ccc(CN(C)C[C@H]2OCCCC[C@H](C)Oc3ccc(NS(=O)(=O)c4ccc(F)cc4)cc3C(=O)N([C@H](C)CO)C[C@H]2C)cc1,.,0.9,.,0.0,7.7,.,.
COc1ccccc1NS(=O)(=O)c1cccc(C(=O)N/N=C/c2ccc(OCC(=O)O)cc2)c1,2.3,.,-1.2,0.6,4.0,-4.4,.
CC(=O)Nc1ccc(NC(=O)COc2ccc(-c3ccc(C#N)cc3)cc2)cc1,2.6,-0.6,33.6*,-0.2,5.6,1.1,4.3
COC(=O)c1ccc(C(=O)Nc2ccc3nc(-c4cccnc4)[nH]c3c2)cc1,-4.0,1.1,46.9*,.,.,3.5,-0.7
C[C@H](CO)N1C[C@H](C)[C@@H](CN(C)Cc2ccc(-c3ccccc3)cc2)Oc2ccc(NC(=O)Cc3cn(C)c4ccccc34)cc2C1=O,.,.,.,-0.9,14.7,.,.
O=c1[nH]c(-c2ccc(F)cc2)nc2c1sc(=S)n2-c1ccccc1,3.7,-5.5,23.6*,0.0,0.6,1.2,2.6
N#C/C(=C\c1cn(Cc2ccccc2F)c2ccccc12)C(=O)NCc1ccco1,-14.1,.,24.3*,.,.,0.9,3.8
Cc1nnc(NC(=O)c2ccc(-c3cccc(C(F)(F)F)c3)o2)s1,-10.1,2.9,30.4*,.,.,-0.4,?
C[C@@H]1CCCCO[C@H](CN(C)C(=O)CCCN(C)C)[C@@H](C)CN([C@@H](C)CO)C(=O)c2cc(NC(=O)Nc3ccccc3)ccc2O1,.,33.0,.,-0.6,-2.0,.,.
COc1cccc(/C=C2/Sc3ccc(C(=O)NCCCN4CCCC4)cc3NC2=O)c1,-11.8,2.4,36.5*,-0.3,-0.4,19.9,4.4
COCC(=O)N(C)C[C@@H]1Oc2cc(C#CC(C)(C)O)ccc2S(=O)(=O)N([C@@H](C)CO)C[C@@H]1C,.,5.6,.,0.1,-1.6,.,.
CCOC(=O)c1ccc(S(=O)(=O)NNS(=O)(=O)c2ccc(C)cc2)cc1,4.7,0.4,-0.1,-0.2,-2.4,-0.4,.
CO[C@H](CN(C)S(=O)(=O)c1cccc(Cl)c1)[C@H](C)CN([C@@H](C)CO)S(=O)(=O)c1ccc(Cl)cc1,.,-0.1,.,0.0,0.5,.,.
O=C(/C=C/c1ccco1)NC(=S)Nc1ccccc1,6.6,1.6,-4.8,0.0,5.5,-0.2,.
COc1cc(/C=N/NC(=O)c2cccnc2)ccc1OCC(=O)Nc1ccccc1Cl,-0.8,-1.7,116.5*,43.2*,-12.8,-0.4,-0.4
CC(=O)Nc1ccc(NC(=O)C(C)OC(=O)c2cccc(S(=O)(=O)N3CCCCC3)c2)cc1 (configuration not stated),-7.7,-4.8,32.2*,0.0,-1.5,-0.4,-3.7
NS(=O)(=O)c1ccc(NC(=O)c2ccc(CSc3ccccc3)o2)cc1,-25.2,-1.3,34.0*,0.2,.,-0.9,-8.4

# High-throughput results as filed in PubChem BioAssay.
